IL1B secr inh: inflammasome signaling inhibition, IL-1 beta readout. THP-1 LPS/ATP IL-1B secretion, AlphaLISA, 16 h; hits give low values. activity change, % at 57.5 µM. 360,000 compounds, 4.7% hits. AID 743279; in the data active = activity change below about -50%; inconclusive = mostly about -30% to -49%
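THP-1 cells pretreated 1 hr with compounds (up to 57.5 uM final), then stimulated with LPS (250 ng/mL final) plus ATP (1.25 mM final); secreted IL-1B measured by AlphaLISA after 16 hr, decreased signal indicating inhibition.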
DT40 TDP1 CPT: DT40-hTDP1 cell growth loss with CPT. Potency, µM (top dose mostly 46.2 µM), actives largely listed as inhibitors. 420,000 compounds, 12% hits. chicken DT40 Tdp1-/-;hTDP1 cells + 20 nM CPT, ATP luminescence, 48 h; also: nearly all actives have a fitted effect of over 55% in size
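Chicken DT40 Tdp1-/- cells complemented with human TDP1, 400 cells/well, exposed to compounds plus 20 nM camptothecin for at least 48 h at 37 C; viability read as ATP content by CellTiter-Glo luminescence.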
Giardia kill: kills Giardia lamblia; Giardia lamblia trophozoite viability; activity change, % at 7.66 µM, hits read low; 340,000 compounds, 0.15% hits; AID 540267; in the data active = activity change below about -80%; inconclusive = between about -30% and that limit;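 also: parasites exposed to compound for two days anaerobically before the ATP read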
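Trophozoites 100 cells/well + cpd; 48 hrs, 37 deg C, anaerobic. ATPLite 1-Step added, 15-30 min RT, luminescence read (ATP-based viability).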
TDP1 block: TDP1 (human) enzyme inhibition; Potency, µM (doses to about 130 µM), usual class: inhibitors; recombinant TDP1, AlphaScreen DNA substrate cleavage; 350,000 compounds, 0.28% hits; Q9NUW8; also: nearly all actives have a fitted effect of over 40% in size
Target sequence (Q9NUW8 whole entry, looked up): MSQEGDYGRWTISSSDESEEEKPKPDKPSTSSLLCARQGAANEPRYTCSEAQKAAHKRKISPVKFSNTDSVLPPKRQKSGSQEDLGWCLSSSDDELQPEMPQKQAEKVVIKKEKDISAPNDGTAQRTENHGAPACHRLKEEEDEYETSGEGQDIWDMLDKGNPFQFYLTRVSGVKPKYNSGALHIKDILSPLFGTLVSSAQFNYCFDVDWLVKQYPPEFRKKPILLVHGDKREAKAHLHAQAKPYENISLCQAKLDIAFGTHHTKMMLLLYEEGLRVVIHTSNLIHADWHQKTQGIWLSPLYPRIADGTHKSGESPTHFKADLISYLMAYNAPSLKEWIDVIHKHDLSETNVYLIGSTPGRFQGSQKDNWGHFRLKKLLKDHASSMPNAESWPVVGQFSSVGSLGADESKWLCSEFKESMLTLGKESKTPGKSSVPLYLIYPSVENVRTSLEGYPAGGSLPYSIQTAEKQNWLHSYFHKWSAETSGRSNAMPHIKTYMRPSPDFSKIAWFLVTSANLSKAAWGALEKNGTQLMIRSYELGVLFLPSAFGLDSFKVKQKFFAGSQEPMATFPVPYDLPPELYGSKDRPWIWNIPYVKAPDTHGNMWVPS
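Tdp1 1 nM final; 15 min RT w/ cpd; substrate 15 nM, 5 min; beads 10 ug/ml, 10 min; AlphaScreen read. Neg ctrl: no enzyme.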
ELG1 DNA repair: blocks ELG1-dependent DNA repair in HEK293T cells; 330,000 compounds, 2.3% hits; Potency, µM (series often up to 46.1 µM), usual class: inhibitors; HEK293T ELG1-luciferase reporter, luminescence, 16 h; DNA damage induced by 5-fluorouridine; also: nearly all actives have a fitted effect of over 55% in size
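5-Fluorouridine DNA damage + compound/DMSO, 2,000 cells/well, 16 h, 37 °C/5% CO2. ONE-Glo, 30 min RT, luminescence. Readout = decrease in reporter signal.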
TDP1 cell noCPT: qHTS for Inhibitors of human tyrosyl-DNA phosphodiesterase 1 (TDP1): qHTS in cells in absence of CPT | DT40 Tdp1-/- hTDP1 cells, no CPT, ATP luminescence, 48 h | Potency, µM (series often up to 46.2 µM), most hits filed as inhibitors | 420,000 compounds, 15% hits | AID 686978, 2013; also: nearly all actives have a fitted effect of over 55% in size
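DT40 Tdp1-/-;hTDP1 cells, no CPT (DMSO vehicle only), 400 cells/well; compounds pin-transferred; ≥48 hr, 37 °C; CellTiter-Glo 30 min RT dark, luminescence read.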
Large screens that a line does not name were inactive. A selection: hits, their analogues and other compounds. The true share with any hit is near 19%. Unless noted, calls follow the shape of the dose curve; as a rule, active = well fitted curve in the direction sought with a large enough effect; inconclusive = small, poorly fitted or top-dose-only effect, or another doubt; inactive = no such curve, though single readings can be large; an effect the other way counts as inactive or inconclusive.

CCN(CC)C(=O)C1CCN(c2cc(C)nc3c(-c4ccc(OC)c(OC)c4)c(C)nn23)CC1	TDP1 cell noCPT inconclusive (no result: IL1B secr inh, Giardia kill, ELG1 DNA repair)
CS(=O)(=O)N(CC(=O)N1CCCC1)c1ccc(Cl)cc1	none
O=C(c1ccc(Cl)cc1)c1cc([N+](=O)[O-])ccc1N1CCOCC1	DT40 TDP1 CPT 0.73µM, TDP1 cell noCPT 0.82µM
COc1ccc(Br)cc1CNC(=O)Cn1c(=O)c2cccn2c2ccc(F)cc21	DT40 TDP1 CPT 4.6µM, TDP1 cell noCPT 13µM (no result: IL1B secr inh, Giardia kill, ELG1 DNA repair)
Cc1cc(C)nc(NC2=NCC(=O)N2c2cc(Cl)cc(Cl)c2)n1	none
COC(=O)c1ccc(CNC(=O)/C=C/[C@H]2O[C@@H](n3cc(C)c(=O)[nH]c3=O)C[C@@H]2O)cc1	none (no result: Giardia kill, TDP1 block, ELG1 DNA repair)
COc1cc2c(cc1OC)C(c1cc(Br)ccc1F)N(C(=O)CCl)CC2 (stereo not given)	IL1B secr inh -71.3, DT40 TDP1 CPT 1.46µM, TDP1 cell noCPT 1.64µM (no result: TDP1 block)
CN1C(=O)/C(=N/OC(=O)c2ccccc2)c2ccccc21	DT40 TDP1 CPT 7.3µM, ELG1 DNA repair inconclusive, TDP1 cell noCPT 12µM
COc1ccc(C(=O)Nc2cccc(NC(=O)c3ccc(OC)c(OC)c3)n2)cc1OC	DT40 TDP1 CPT 8.2µM, ELG1 DNA repair 2.91µM, TDP1 cell noCPT 7.31µM (no result: TDP1 block)
CCCN(C(=O)c1cc(S(=O)(=O)N2CCc3ccccc32)cn1C)c1ccc(OCC)cc1	DT40 TDP1 CPT inconclusive, TDP1 cell noCPT 20.6µM (no result: IL1B secr inh, Giardia kill, ELG1 DNA repair)
COc1cc2nc(NC(=O)c3ccc(S(=O)(=O)N4CCc5ccccc54)cc3)sc2cc1OC	DT40 TDP1 CPT 20.6µM, TDP1 cell noCPT 14.6µM (no result: IL1B secr inh, Giardia kill, ELG1 DNA repair)
O=C(c1ccc(CS(=O)Cc2cccc(Cl)c2)o1)N1CCN(C2CCCCC2)CC1 (stereo not given)	none
CCc1ccc(OCC(O)Cn2c(N3CCCCC3)nc3c2c(=O)[nH]c(=O)n3C)cc1 (stereo not given)	DT40 TDP1 CPT inconclusive, TDP1 cell noCPT inconclusive (no result: TDP1 block)
COc1ccc(NC(=O)c2cc(-c3cc(C)cc(F)c3)n[nH]2)cc1OC	IL1B secr inh inconclusive, DT40 TDP1 CPT 25.9µM, TDP1 cell noCPT inconclusive (no result: Giardia kill, TDP1 block, ELG1 DNA repair)
CCOc1cc(/C=N/NC(=O)c2ccc(O)cc2)ccc1Oc1nc(Cl)ncc1F	DT40 TDP1 CPT 21µM, ELG1 DNA repair inconclusive, TDP1 cell noCPT inconclusive
O=C(c1ccc(CS(=O)Cc2ccc(Cl)cc2)o1)N1CCN(C2CCCCC2)CC1 (stereo not given)	TDP1 cell noCPT inconclusive (no result: Giardia kill, TDP1 block, ELG1 DNA repair)
COc1ccc(C(=O)Nc2ccccc2C(=O)N/N=C/c2ccccn2)cc1OC	DT40 TDP1 CPT 4.61µM, ELG1 DNA repair inconclusive, TDP1 cell noCPT 6.51µM (no result: IL1B secr inh)
COc1ccc2c(c1)c1c(c(=O)n(-c3cccc(C)c3)c(=O)n1CC(=O)NCC1CCCO1)n2C (stereo not given)	DT40 TDP1 CPT inconclusive (no result: IL1B secr inh, Giardia kill, ELG1 DNA repair)
O=S(=O)(Nc1ccccc1N1CCCCC1)c1ccc(Cl)s1	DT40 TDP1 CPT 10.3µM, TDP1 cell noCPT 8.2µM
CCOc1ccc(NS(=O)(=O)c2c(C)nc3sc(CC)nn3c2=O)cc1	DT40 TDP1 CPT inconclusive, TDP1 cell noCPT inconclusive
O=C(CSc1nnc(NC(=O)c2ccccc2F)s1)NC1CC1	ELG1 DNA repair inconclusive
OC(CN1CC=C(/C=C/c2ccc(Br)cc2)CC1)c1ccccc1 (stereo not given)	IL1B secr inh -73, DT40 TDP1 CPT inconclusive, TDP1 cell noCPT inconclusive (no result: TDP1 block)
Cc1ccc(NC(=O)CSCC(=O)N(C)CC(=O)Nc2cccc3ccccc23)cc1	none (no result: TDP1 block)
CCNC(=S)N1CCN(c2ccccn2)CC1	none
Cc1ccc2c(c1)N(C(=O)CCC(=O)NCCCN1CCN(C)CC1)CCO2	none (no result: TDP1 block)
Cc1ccc(C)c(NC(=S)NC23CN4CN(CN(C4)C2)C3)c1	none
COc1cccc(NC(=O)c2ccco2)c1	ELG1 DNA repair inconclusive
CN1CCCCC1CCN1c2ccccc2Sc2ccc(S(C)=O)cc21 (stereo not given)	IL1B secr inh -52, DT40 TDP1 CPT inconclusive, TDP1 cell noCPT inconclusive
